The experiment deals with VDR:RXRa (NR concentration 270 nM, RXRa partner concentration 90 nM). Nature of the experiment: PBM binding z-score (relative to random genomic background probes); higher = stronger binding; sequences stand for … in GC…GCGATTGACAGCGTAGAATGAAGG
As to the method: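 Protein-binding microarray (Agilent 4x180K custom design, double-stranded 60-nt probes: 5' GC cap, 34-nt variable region, 24-nt constant primer region; full probe sequence given). Purified or IVT nuclear receptor:RXRα heterodimers (3:1 NR:RXRα, mostly 270:90 nM) or homodimers were incubated for 1 h in PBS with 2% milk and no ligand, then detected with Alexa488 antibodies. Fluorescence from o1-orientation probes (~5 replicates averaged) was converted to z-scores against 500 random hg19 background probes. Variable regions are seed direct-repeat (DR0–DR5) sites, all their single-nucleotide variants and half-site ablations.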
The sequence ACTAGCAGGCCAAGGGTCATTCAAGATTAGTCCG returned a PBM binding z-score of 3.49.

Take CGTCCAAGGTCAATGCTAGGGCAGTGAAAGCATT: the PBM binding z-score stood at 3.92.

Regarding CCTATTAGTTGACAATAAGGGCAACCGAAGCTCG, the PBM binding z-score worked out at 1.09.

Consider ACAGACATGTGATGAAGGTAACTCAGGCTATCAT, for which the PBM binding z-score was -0.214.

Sequence TCGAGTAGGTTAAGGGCATTCAGAATGGCGTCGA showed a PBM binding z-score of 0.959.

GCGACTGAGGCATCAGCAGGTTACCATAACTTAA: the PBM binding z-score was -0.37.

For GCGACTGGGGCATCAGCAGGTTACCTTAACTTAA, the PBM binding z-score was -0.355.

The sequence TCTCGGAGGACACGACGGTCAGAGCTTTCCAGAG gave a PBM binding z-score of -0.164.

TAGCCTAGGTCAGATCGGGCCAGTATGCGCTATA yielded a PBM binding z-score of 0.446.

Consider TCGGACAGGTGAAGGTAACTCAGGTACGCAGTCG, for which the PBM binding z-score was 0.531.

Sequence CAAACTAGGTCAAGCGGTCAAAGTCCGCTTCCCG registered a PBM binding z-score of 2.99.

In turn, TCTAGTAGATCAAAGGTTAAGAAAGCCGAAGCCT registered a PBM binding z-score of 1.37.

In turn, GGGACGAGGGCATTCGAGTTGATAGCATGGCGAT had a PBM binding z-score of 3.62.

CCTAGTTGGTCAGCAGGTCACACACCGGATATGA registered a PBM binding z-score of 2.32.

CCTGCTAGGTCATGGTAAGCTAATCTACAGTATG registered a PBM binding z-score of 1.49.

With CCTACTGGGCCACGGTCATTGATCAGTCAAAGCA, the PBM binding z-score is -0.388.

The sequence CGAACTAGGTCAAGGACAGTGGATCTCCGCACGC displayed a PBM binding z-score of 1.22.

Sequence TTTCAAAGTTCAAAGGTAACGTAAGTATCCACAC had a PBM binding z-score of 5.06.

As to TTACGAAGGTGAAGGTCGTTGATCCCTCTGTAGA, the PBM binding z-score amounted to 1.39.

For AATACAGGGTCTTCGTAGGCCAGAGTACGCACAG, the PBM binding z-score was 0.0684.

In turn, ATCTCTAGGTAACCAAGTTCAGTGCATGCCGAAC displayed a PBM binding z-score of 4.21.

As to ATCGAAAGGTCGACGAGGTGAGGATACACCGTTT, the PBM binding z-score is 5.19.

Take CCGAGTAGGTTCTGGGGCATTCAGGCAACGGTGA: the PBM binding z-score is -0.552.

The sequence TCTCGGAGGATACGAAGGTCAGAGCTTTCCAGAG returned a PBM binding z-score of 0.765.

In the case of GATACAGGGTCAGCTAGAGGCCAGGGTATGGAAA, the PBM binding z-score is 3.14.

CCTCGGAGGACAACAGGAGGTCCGAGCTGCCAGA returned a PBM binding z-score of -0.665.

In turn, CCAGACAGGTGAAAGATAACTCAGTCTGGTACGC yielded a PBM binding z-score of 0.17.

As for AGAATGAGGTTATTAACATCAGGGAATTGCGGTC, the PBM binding z-score amounted to 1.31.

CCTCGGAGGACAACAGGAGGTCAGTGCTGCCAGA: the PBM binding z-score worked out at 1.59.

Sequence TGAAAGAGGTTAAAGATCAGGGAACGTGGCGTCG had a PBM binding z-score of 1.82.

Take TCTTGTAGACCAAAGGTTAAGAAAGCCGAAGCCT: the PBM binding z-score stood at 0.807.

TAGCCTAGGTCATGCGGGCCATTATAGTGTCGGC came in with a PBM binding z-score of 4.09.

On to TAGCCTAGGTCATGGGCCAGCATACCACGCGAAC, for which the PBM binding z-score came to 1.68.

CACACAGGGTCAGCTAGGCCAGAGTAGGGACGGC came in with a PBM binding z-score of 3.8.

The sequence CAAACTAGGTCACCGGAAGGTCAAAGTCCGCATG returned a PBM binding z-score of 6.25.

Sequence ACTAGCAGGCCAAGTTTGGGTCACTCTAACAAAG came in with a PBM binding z-score of 0.395.

In turn, ATCGAAAGGTAGAAGGTGAGTATACCCACCCGAA gave a PBM binding z-score of -0.0163.

ACTATTAGTTGACTTAGGGTAACCGATACGACGC displayed a PBM binding z-score of 0.225.

For the sequence CATACAGGGTCAGCTAGGCCAAAGTAGGGACGGC, the PBM binding z-score came out at 4.73.

The sequence CTGACTGGGGCAAAGGTTACCATACTCAGTACGA had a PBM binding z-score of 2.07.

The values are drawn from the supplement of paper PMC6555819.
